# An excerpt weighted towards active compounds, which were near 1.2% of everything screened.
# Avidin fluor – avidin bead compound fluorescence profile; AID 1775; fluorescence (KMESF) at 10 µM; actives 0.38% (n = 220,000); Avidin beads, compound fluorescence 488/530 nm, flow cytometry; hits give high values; in the data active = fluorescence above about 47
# RGS4-Gao reg – human RGS4-Galphao interaction regulation. Multiplexed bead flow cytometry, RGS4-Galphao binding; actives lie on both sides. binding response (% of control), % at 10 µM. actives 0.33% (n = 220,000); in the data active = binding response below about 49% or above about 150%; inactive = in between;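 also: fluorescent Galphao activated with aluminum fluoride binding bead-coupled RGS4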
# Target sequence (P09471 whole entry, looked up): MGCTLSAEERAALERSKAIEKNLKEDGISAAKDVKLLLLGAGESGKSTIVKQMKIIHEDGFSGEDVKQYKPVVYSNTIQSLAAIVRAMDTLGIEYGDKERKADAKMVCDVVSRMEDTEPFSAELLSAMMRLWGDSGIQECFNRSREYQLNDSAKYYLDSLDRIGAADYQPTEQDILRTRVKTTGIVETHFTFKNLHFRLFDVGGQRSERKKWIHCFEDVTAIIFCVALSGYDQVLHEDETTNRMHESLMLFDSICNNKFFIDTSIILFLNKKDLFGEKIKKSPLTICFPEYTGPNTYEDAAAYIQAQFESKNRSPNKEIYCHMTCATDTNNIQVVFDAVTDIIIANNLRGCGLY
# RGS8-Gao reg – regulators of human RGS8-Galphao interaction; P09471; multiplexed bead flow cytometry, RGS8-Galphao binding; actives lie on both sides; response (percent of control binding), % at 10 µM; actives 0.34% (n = 220,000); in the data active = response below about 60% or above about 140%; inactive = in between;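 also: Galphao activated as the GDP aluminium fluoride complex binding bead-coupled RGS8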
# GSH bead fluor – compound fluoresces at 488/530 nm on GSH beads; fluorescence (KMESF) at 10 µM; actives 0.25% (n = 190,000); GSH beads flow cytometry, compound fluorescence 488/530 nm; hits give high values; in the data active = fluorescence above about 89;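 also: glutathione beads carrying GST-tagged Bcl family fusion proteins plus one bare bead set; values are compound well signal with DMSO vehicle wells as background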
# RGS7-Gao – modulates binding of RGS7 to human Galphao; Multiplexed bead flow cytometry; actives lie on both sides; binding response (% of control), % at 10 µM; actives 0.35% (n = 220,000); AID 1439; in the data active = binding response below about 49% or above about 150%; inconclusive = no clear call, values can overlap the other calls; inactive = in between;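 also: fluorescent Galphao held in activated GDP-AlF4 state binding bead-coupled RGS7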
# RGS16-Gao HTS – modulates binding between human RGS16 and Galphao; O15492+P09471; bead-based flow cytometry RGS16-Galphao binding, fluorescence; actives lie on both sides; binding response (% of control), % at 10 µM; actives 0.38% (n = 220,000);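 also: Galphao activated by GDP with aluminum fluoride before binding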
# Target sequence (O15492 whole entry, looked up): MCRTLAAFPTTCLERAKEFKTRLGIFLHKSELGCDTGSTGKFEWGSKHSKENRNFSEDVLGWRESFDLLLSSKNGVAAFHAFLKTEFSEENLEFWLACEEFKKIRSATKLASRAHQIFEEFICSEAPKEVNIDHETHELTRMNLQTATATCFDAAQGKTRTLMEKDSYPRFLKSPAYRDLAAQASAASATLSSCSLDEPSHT
# Target sequence (P09471 whole entry, looked up): as the sequence (P09471 whole entry, looked up) above
# RGS4-Gao HTS – regulators of human RGS4-Galphao interaction; shares compounds with RGS16-Gao HTS; multiplexed bead flow cytometry, RGS–Galpha-o binding; RGS4–Galpha-o binding response, % at 10 µM; actives 99% (n = 1,600); AID 1504;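 also: fluorescently labeled Galpha-o bound to GDP with aluminium fluoride binding biotinylated RGS beads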
# Avidin counter – interferes with biotinylated probe binding to avidin beads | inhibition, % at 10 µM | shares compounds with RGS16-Gao HTS | streptavidin beads, fluorescein-biotin binding, flow cytometry | 1,700 tested, under 10 active;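 active = inhibition above 50%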;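 also: median green fluorescence of gated singlet beads compared with DMSO control wells; 0% = DMSO wells and 100% = complete loss of bead fluorescence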
# RGS8-Gao confirm – confirmation of regulators of human RGS8-Galphao interaction; shares compounds with RGS16-Gao HTS; bead-based flow cytometry RGS8-Galphao binding, fluorescence; actives lie on both sides; binding response (% of control), % at 10 µM; actives 3% (n = 1,700); in the data active = binding response below about 72% or above about 130%; inactive = in between;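 also: Galphao activated as GDP AlF4 complex before binding bead RGS8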
# RGS7-Gao confirm – RGS7-Galphao interaction regulation, single point confirmation. AID 1837. bead-based flow cytometry RGS7-Galphao binding; actives lie on both sides. response (percent of control binding), % at 10 µM. shares compounds with RGS16-Gao HTS. actives 7.8% (n = 1,700); in the data active = response below about 75% or above about 130%; inactive = in between;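 also: fluorescent Galphao activated with GDP and aluminum fluoride binding bead-coupled RGS7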
# RGS16-Gao single – RGS16-Galphao interaction regulation, single point confirmation; shares compounds with RGS16-Gao HTS; response (% of control binding), % at 10 µM; AID 1838; bead-based flow cytometry, RGS16-Galphao binding; actives lie on both sides; actives 4% (n = 1,700); in the data active = response below about 74% or above about 130%; inactive = in between;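 also: Galphao activated as the GDP aluminium fluoride complex binding bead-coupled RGS16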
# RGS4-Gao single – RGS4-Galphao interaction regulation, single point confirmation; shares compounds with RGS16-Gao HTS; RGS4-Galphao binding, multiplexed bead flow cytometry; actives lie on both sides; binding response (% of control), % at 10 µM; actives 4% (n = 1,700); AID 1840; in the data active = binding response below about 74% or above about 130%; inactive = in between
# RGS19-Gao conf – confirmation of regulators of human RGS19-Galphao interaction | shares compounds with RGS16-Gao HTS | bead-based flow cytometry RGS19-Galphao binding; actives lie on both sides | response (percent of control binding), % at 10 µM | actives 5% (n = 1,700); in the data active = response below about 50% or above about 160%; inactive = in between;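 also: 100% = no compound control and 0% = blank background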
# The depositor's hits bear a star; ? = inconclusive; . = no result shown; [ ] = remark or other dose. Unless noted, no rule for the calls is given here.
SMILES,Avidin fluor,RGS4-Gao reg,RGS8-Gao reg,GSH bead fluor,RGS7-Gao,RGS16-Gao HTS,Avidin counter,RGS8-Gao confirm,RGS7-Gao confirm,RGS16-Gao single,RGS4-Gao single,RGS19-Gao conf,others
COc1ccc(N2CCN(C(c3cc4cc(C)ccc4[nH]c3=O)c3nnnn3Cc3ccccc3)CC2)cc1 (stereo not drawn),.,.,.,40,.,.,2,99,100,98,100,98,
Cc1ccc(C)c(NC(=S)N/N=C2\CCc3ccccc32)c1,2,45*,60,.,?,47,0,97,96,98,97,113,
NS(=O)(=O)c1ccc(NC(=S)NCc2ccc(Cl)cc2)cc1,3,101,87,21,127,71,.,.,.,.,.,.,
Oc1ccc(N2CCN(C(c3cccnc3)c3nnnn3Cc3ccccc3)CC2)cc1 (stereo not drawn),-4,-26*,8.1*,29,-9.4*,-26*,0,88,99,91,97,77,
S=c1[nH]nc(-c2ccc(Cl)cc2)n1/N=C/C=C/c1ccco1,7,99,96,.,?,97,.,.,.,.,.,.,
O=C(O)C1C2C=CC(C2)C1C(=O)N1CCOCC1 (stereo not drawn),15,103.5,107.2,32,104.3,105.2,.,.,.,.,.,.,
COc1cccc2cc(C(=O)CC3(O)C(=O)N(Cc4ccccc4)c4ccccc43)c(=O)oc12 (stereo not drawn),8,105.1,102.6,19,101.6,103.6,.,.,.,.,.,.,
CCOC(=O)C1CCCN(C(=O)/C=C/c2cc(OC)c(OC)c(OC)c2)C1 (stereo not drawn),114*,103,92,17,170*[activator],103,1,102,98,97,99,90,RGS4-Gao HTS=103*
O=[N+]([O-])c1cccc(/C=N/NS(=O)(=O)c2ccccc2)c1,7,104.5,102.1,14,103.5,103.6,.,.,.,.,.,.,
Cc1cc(OC(F)F)ccc1NC(=O)Nc1ccc([N+](=O)[O-])cc1,11,101.3,106.8,11,104.2,117.4,.,.,.,.,.,.,
COCCNC(=O)C(=O)N/N=C(\C)CC(=O)Nc1cccc(C(F)(F)F)c1,5,104.8,105.3,.,?,108.1,.,.,.,.,.,.,
O=C(N/N=C/c1ccccc1F)NC1CCCCC1,15,95,99,16,94,107,.,.,.,.,.,.,
O=C(Nc1cccc(Cl)c1)NC1(C(=O)NCc2cccs2)CCCCC1,138*,115,92,25,232*[activator],97,-1,99,98,101,100,94,RGS4-Gao HTS=115*
O=C(c1ccco1)N1CCC(n2nnc3ccccc32)CC1,7,102.0,101.3,16,101.2,101.7,.,.,.,.,.,.,
CCOc1ccc(NC(=O)COC(=O)CCS(=O)(=O)c2ccc(C)cc2)cc1,11,100.4,102.3,17,100.4,112.8,.,.,.,.,.,.,
Cc1nn(C)c(C)c1C1C(C#N)=C(N)Oc2n[nH]c(C)c21 (stereo not drawn),7,110,140*[activator],10,109,230*[activator],-1,101,99,102,101,118,RGS4-Gao HTS=110*
CSc1nnc(NC(=O)c2ccc(C)c(S(=O)(=O)N3CCOCC3)c2)s1,0,18*,12*,29,14*,9.3*,2,102,104,104,106,103,
COC(=O)c1ccc(CS(=O)(=O)c2ccccc2C)o1,13,94,83,16,89,39,.,.,.,.,.,.,
Cc1cc(N2CCN(c3ccccc3)CC2)n2nnnc2n1,41,110.9,102.4,13,104.9,110.9,.,.,.,.,.,.,
COc1ccc(C[C@H]2CN3C(=NC[C@@H]3C(C)C)N2CCNC(=O)CCC2CCCCC2)cc1,-1,27*,20*,21,10.0*,14*,0,103,136*[activator],116,126*[activator],134,
COc1ccccc1OCCOCCOc1ccc(C)cc1Br,7,89,80,10,89,22*,-2,101,98,100,101,96,RGS4-Gao HTS=89*
CC(C)(C)c1nnc2sc(SCC(=O)c3ccccc3)nn2c1=O,14,101.1,102.3,22,105.7,100.3,.,.,.,.,.,.,
S=c1[nH]nc(-c2ccccc2)n1/N=C/C=C/c1ccco1,4,90,79,11,88,-0.4*,1,93,116,96,103,71,RGS4-Gao HTS=90*
COc1ccc(OC)c(NS(=O)(=O)c2ccc(Cl)nc2)c1,0,100,96,6,101,87,.,.,.,.,.,.,
c1ccc(CCn2nnnc2C(c2cccnc2)N2CCN(c3ccccc3)CC2)cc1 (stereo not drawn),10,77,88,7,85,80,.,.,.,.,.,.,
SMILES,Avidin fluor,RGS4-Gao reg,RGS8-Gao reg,GSH bead fluor,RGS7-Gao,RGS16-Gao HTS,Avidin counter,RGS8-Gao confirm,RGS7-Gao confirm,RGS16-Gao single,RGS4-Gao single,RGS19-Gao conf,others
COc1ccc(C2=[N+](C)CCn3cccc32)c(OC)c1,16,160*[activator],124,10,142,205*[activator],0,109,119,117,115,111,
CCCNC(=O)c1oc2ccc3c(c2c1C)C(=O)CC(C)(C)O3,31,98,101,18,97,99,.,.,.,.,.,.,
Cc1cc(C)cc(NC(=S)NCc2ccc(S(N)(=O)=O)cc2)c1,.,97,95,12,.,110,3,97,105,102,100,108,
COc1ccccc1/C=c1\sc2nc(-c3ccco3)nn2c1=O,.,.,.,11,.,.,2,97,89,94,92,83,
Cc1ccc(NC(=S)N/N=C2/CCCCc3ccccc32)cc1,9,106,99,.,?,102,.,.,.,.,.,.,
CCCCOc1ccc(S(=O)(=O)Nc2cc(OC)ccc2OC)cc1,.,.,.,48,.,.,-1,99,102,96,98,107,
Cc1nnc(NC(=O)c2ccc(C)c(S(=O)(=O)N3CCOCC3)c2)s1,6,101,102,46,100,99,.,.,.,.,.,.,
Fc1c(F)c(F)c(N/N=C/c2c[nH]c3ccccc23)c(F)c1F,13,99,100,12,96,98,.,.,.,.,.,.,

# Assay outcomes from PubChem.
